According to PMC7862700, “An all-to-all approach to the identification of sequence-specific readers for epigenetic DNA modifications on cytosine”:

Assays:
Assay in all cases: DAPPL (digital affinity profiling via proximity ligation, sequencing); 10 mM Tris-HCl pH 7.5, 50 mM NaCl, 1 mM DTT, 4% glycerol, room temperature, 30 min; GST-TFs on glutathione beads, 16-mer random dsDNA library, 0.1% formaldehyde crosslink after washing; high values mean tight binding
Settings in all cases: protein: recombinant; tags: N-terminal GST; dsDNA, one strand shown
[1] = molecular target: T1, ELK1 (Homo sapiens, UniProt P19419 1-428)
T1 sequence: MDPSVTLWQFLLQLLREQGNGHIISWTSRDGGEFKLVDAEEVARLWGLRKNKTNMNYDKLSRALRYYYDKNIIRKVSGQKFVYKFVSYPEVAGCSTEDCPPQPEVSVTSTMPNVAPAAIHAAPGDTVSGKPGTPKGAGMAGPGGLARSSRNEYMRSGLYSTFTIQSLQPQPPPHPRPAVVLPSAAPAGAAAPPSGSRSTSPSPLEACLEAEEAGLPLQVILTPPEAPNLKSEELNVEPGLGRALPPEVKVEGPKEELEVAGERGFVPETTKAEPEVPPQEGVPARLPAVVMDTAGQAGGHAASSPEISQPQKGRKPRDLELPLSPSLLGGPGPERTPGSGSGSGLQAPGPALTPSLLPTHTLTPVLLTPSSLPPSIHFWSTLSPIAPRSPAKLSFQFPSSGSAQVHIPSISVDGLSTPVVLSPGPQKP
Method in brief: (§1)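 A tag-only sample was pooled with DNA-barcoded human transcription factors that had been expressed in yeast as GST fusions and captured on glutathione beads. The pools were incubated for 30 min at room temperature with 200 nmole of a random double-stranded 16-mer DNA library in Tris/NaCl/DTT/glycerol buffer, then washed, crosslinked with 0.1% formaldehyde, proximity-ligated (BsaI/T4 ligase, 1 h, 37 °C), PCR-amplified and sequenced on an Illumina NextSeq500. Binding signal is each hexamer's read frequency for a factor divided by its frequency for the tag-only sample.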

[2] = molecular target: T2, GABPA (Homo sapiens, UniProt Q06546 1-454)
T2 sequence: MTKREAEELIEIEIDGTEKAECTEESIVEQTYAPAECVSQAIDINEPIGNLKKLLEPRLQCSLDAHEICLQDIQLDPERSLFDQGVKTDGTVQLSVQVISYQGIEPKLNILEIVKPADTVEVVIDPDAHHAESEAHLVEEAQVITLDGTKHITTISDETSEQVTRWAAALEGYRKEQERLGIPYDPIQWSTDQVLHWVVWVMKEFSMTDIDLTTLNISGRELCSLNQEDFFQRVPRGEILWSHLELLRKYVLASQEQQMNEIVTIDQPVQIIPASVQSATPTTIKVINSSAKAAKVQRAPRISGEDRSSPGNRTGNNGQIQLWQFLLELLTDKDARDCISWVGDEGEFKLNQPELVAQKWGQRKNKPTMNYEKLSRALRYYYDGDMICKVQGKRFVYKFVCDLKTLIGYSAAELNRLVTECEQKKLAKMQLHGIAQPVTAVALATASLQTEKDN
Method in brief: as §1

[3] = molecular target: T3, ERG (Homo sapiens, UniProt P11308 1-479)
T3 sequence: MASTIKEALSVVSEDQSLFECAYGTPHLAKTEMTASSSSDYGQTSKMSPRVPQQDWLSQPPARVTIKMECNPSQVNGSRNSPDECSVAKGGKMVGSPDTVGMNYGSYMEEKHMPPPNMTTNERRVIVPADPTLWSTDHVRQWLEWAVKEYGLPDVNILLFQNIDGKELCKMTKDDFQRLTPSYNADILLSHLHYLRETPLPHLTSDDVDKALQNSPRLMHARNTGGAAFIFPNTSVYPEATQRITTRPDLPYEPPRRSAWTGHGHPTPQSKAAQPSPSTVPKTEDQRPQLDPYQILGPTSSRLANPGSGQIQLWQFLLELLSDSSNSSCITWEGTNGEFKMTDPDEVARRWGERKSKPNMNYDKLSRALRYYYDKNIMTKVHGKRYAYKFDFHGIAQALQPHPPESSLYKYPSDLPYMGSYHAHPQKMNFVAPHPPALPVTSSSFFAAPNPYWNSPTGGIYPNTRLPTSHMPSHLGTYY
Method in brief: as §1

[4] = molecular target: ELF1 (Homo sapiens, UniProt P32519 1-619)
ELF1, sequence (P32519 whole entry): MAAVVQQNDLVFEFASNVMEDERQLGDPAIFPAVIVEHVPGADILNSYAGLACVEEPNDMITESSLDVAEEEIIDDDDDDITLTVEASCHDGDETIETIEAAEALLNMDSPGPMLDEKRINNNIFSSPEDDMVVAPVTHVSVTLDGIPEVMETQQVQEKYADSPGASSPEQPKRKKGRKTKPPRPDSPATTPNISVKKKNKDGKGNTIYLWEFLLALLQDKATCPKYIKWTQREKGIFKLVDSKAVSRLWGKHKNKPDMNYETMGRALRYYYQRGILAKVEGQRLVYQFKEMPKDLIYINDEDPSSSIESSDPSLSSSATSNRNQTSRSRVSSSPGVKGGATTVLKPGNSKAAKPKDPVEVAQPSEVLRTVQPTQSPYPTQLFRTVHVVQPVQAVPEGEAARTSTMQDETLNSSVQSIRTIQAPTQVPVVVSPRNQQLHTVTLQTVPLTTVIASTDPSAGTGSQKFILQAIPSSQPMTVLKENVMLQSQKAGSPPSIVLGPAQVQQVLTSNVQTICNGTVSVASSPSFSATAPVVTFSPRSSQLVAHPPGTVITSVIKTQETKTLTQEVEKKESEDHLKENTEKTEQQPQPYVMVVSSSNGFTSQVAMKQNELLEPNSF
Method in brief: as §1

[5] = molecular target: T4, EHF (Homo sapiens, UniProt Q9NZC4 1-300)
T4 sequence: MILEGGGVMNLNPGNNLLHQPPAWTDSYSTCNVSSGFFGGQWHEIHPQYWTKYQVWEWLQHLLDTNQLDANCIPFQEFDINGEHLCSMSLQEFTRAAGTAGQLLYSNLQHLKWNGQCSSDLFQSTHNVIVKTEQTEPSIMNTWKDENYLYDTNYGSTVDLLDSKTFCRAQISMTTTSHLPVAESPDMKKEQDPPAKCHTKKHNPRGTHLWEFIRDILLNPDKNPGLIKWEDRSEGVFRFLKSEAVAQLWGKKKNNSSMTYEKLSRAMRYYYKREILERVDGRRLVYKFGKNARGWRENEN
Method in brief: as §1

[6] = molecular target: SPI1 (Homo sapiens, UniProt P17947 1-270)
Method in brief: as §1

[7] = molecular target: T5, ELK3 (Homo sapiens, UniProt P41970 1-407)
T5 sequence: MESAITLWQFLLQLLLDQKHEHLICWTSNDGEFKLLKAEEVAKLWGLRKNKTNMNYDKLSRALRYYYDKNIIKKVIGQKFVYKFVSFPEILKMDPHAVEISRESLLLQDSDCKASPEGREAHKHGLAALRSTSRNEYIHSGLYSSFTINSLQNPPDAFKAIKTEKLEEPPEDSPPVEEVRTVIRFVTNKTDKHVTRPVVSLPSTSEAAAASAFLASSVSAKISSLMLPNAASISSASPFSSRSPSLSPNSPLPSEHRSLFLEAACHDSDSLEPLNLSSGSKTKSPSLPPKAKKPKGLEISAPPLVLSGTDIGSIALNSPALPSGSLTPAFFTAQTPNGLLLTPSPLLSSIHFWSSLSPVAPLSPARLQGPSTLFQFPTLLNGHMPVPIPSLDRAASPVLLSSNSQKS
Method in brief: as §1

[8] = molecular target: T6, FEV (Homo sapiens, UniProt Q99581 1-238)
T6 sequence: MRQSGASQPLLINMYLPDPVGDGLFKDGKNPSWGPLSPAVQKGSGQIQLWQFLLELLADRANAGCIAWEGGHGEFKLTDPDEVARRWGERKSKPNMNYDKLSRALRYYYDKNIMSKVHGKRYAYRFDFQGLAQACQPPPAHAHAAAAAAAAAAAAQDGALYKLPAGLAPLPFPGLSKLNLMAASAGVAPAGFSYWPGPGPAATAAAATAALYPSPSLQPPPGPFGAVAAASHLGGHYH
Method in brief: as §1

[9] = molecular target: ELF4 (Homo sapiens, UniProt Q99607 1-663)
ELF4, sequence (Q99607 whole entry): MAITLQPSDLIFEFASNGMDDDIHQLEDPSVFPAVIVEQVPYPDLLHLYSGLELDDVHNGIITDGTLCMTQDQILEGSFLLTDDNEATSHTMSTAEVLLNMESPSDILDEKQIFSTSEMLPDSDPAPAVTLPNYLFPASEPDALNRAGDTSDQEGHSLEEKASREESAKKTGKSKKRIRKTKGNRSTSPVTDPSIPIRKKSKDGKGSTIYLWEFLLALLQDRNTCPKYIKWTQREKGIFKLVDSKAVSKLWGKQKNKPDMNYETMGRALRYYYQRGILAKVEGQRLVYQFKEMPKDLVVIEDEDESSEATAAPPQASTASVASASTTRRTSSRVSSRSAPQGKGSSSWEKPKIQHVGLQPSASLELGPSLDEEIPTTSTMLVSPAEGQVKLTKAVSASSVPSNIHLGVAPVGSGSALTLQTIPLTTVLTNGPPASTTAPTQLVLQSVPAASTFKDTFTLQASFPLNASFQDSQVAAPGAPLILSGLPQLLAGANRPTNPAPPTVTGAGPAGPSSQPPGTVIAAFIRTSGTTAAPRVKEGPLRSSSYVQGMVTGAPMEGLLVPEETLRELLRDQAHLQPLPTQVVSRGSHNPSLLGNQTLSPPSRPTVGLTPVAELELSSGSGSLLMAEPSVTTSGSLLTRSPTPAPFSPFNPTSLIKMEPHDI
Method in brief: as §1

[10] = molecular target: T7, ELK4 (Homo sapiens, UniProt P28324-2 1-405)
T7 sequence: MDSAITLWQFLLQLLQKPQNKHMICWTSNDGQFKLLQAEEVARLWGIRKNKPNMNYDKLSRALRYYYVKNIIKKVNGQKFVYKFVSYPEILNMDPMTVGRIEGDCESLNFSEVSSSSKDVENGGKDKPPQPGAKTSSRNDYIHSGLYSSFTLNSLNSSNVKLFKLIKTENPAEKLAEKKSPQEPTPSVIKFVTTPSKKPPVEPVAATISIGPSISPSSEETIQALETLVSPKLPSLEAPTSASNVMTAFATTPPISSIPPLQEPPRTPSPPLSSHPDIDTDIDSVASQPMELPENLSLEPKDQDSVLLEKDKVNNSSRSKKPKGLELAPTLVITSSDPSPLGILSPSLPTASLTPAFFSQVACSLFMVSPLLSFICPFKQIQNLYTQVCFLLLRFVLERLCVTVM
Method in brief: as §1

[11] = molecular target: ETV1 (Homo sapiens, UniProt P50549 1-477)
ETV1, sequence (P50549 whole entry): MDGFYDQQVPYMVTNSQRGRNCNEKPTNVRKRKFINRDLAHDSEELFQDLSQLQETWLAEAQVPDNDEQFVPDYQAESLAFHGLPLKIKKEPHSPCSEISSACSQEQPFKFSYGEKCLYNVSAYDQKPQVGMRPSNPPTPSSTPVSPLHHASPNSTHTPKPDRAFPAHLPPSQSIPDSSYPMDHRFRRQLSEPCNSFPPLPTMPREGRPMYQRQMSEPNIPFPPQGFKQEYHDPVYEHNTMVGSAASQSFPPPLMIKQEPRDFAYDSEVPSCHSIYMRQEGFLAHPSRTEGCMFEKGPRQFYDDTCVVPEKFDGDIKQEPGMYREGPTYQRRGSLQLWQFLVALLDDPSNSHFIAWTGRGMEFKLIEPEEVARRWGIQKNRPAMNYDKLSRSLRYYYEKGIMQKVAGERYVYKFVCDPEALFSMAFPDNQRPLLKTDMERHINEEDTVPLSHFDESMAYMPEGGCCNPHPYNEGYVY
Method in brief: as §1

[12] = molecular target: T8, ERF (Homo sapiens, UniProt P50548 1-548)
T8 sequence: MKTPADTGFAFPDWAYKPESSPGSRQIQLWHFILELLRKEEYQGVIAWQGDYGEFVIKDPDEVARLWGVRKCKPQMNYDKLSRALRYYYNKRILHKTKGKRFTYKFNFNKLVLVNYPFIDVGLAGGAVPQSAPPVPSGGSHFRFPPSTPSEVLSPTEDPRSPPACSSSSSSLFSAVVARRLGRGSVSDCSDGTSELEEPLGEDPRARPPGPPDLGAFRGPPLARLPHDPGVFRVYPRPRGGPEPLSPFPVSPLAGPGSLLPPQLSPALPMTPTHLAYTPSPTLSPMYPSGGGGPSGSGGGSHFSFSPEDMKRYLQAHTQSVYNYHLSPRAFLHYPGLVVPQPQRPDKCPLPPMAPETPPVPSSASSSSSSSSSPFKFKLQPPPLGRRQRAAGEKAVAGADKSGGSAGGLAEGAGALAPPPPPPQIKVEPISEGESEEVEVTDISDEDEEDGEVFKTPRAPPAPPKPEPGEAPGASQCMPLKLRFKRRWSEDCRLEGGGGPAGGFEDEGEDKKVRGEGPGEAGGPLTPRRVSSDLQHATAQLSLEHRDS
Method in brief: as §1

[13] = molecular target: T9, ETS2 (Homo sapiens, UniProt P15036 1-469)
T9 sequence: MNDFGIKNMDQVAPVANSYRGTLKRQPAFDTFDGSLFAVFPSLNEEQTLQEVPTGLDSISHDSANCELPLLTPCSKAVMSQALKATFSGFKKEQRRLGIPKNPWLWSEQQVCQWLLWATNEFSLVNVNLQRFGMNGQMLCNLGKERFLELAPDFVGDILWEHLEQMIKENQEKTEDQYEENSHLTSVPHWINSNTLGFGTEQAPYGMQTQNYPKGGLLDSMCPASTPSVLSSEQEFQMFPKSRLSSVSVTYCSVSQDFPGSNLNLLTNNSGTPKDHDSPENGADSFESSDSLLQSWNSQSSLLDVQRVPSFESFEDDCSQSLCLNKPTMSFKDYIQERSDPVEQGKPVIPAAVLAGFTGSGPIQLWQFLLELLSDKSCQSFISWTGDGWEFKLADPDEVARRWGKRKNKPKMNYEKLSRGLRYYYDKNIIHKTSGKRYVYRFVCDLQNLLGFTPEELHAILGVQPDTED
Method in brief: as §1

[14] = molecular target: T10, ETV3 (Homo sapiens, UniProt P41162-2 1-143)
T10 sequence: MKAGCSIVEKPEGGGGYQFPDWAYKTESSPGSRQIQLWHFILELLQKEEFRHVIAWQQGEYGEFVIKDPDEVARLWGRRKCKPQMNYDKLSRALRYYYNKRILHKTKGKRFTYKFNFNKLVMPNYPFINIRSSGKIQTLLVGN
Method in brief: as §1

With CACCGC the binding signal [1] was 1.01 fold enrichment (6-mer frequency, TF over GST control), the binding signal [2] was 1.06 fold enrichment (6-mer frequency, TF over GST control) and the binding signal [3] was 1.02 fold enrichment (6-mer frequency, TF over GST control). The binding signal [4] was 1.04 fold enrichment (6-mer frequency, TF over GST control), the binding signal [5] was 1.08 fold enrichment (6-mer frequency, TF over GST control) and the binding signal [6] was 1.01 fold enrichment (6-mer frequency, TF over GST control). For the same sequence, the binding signal [7] was 1.06 fold enrichment (6-mer frequency, TF over GST control), the binding signal [8] was 1.04 fold enrichment (6-mer frequency, TF over GST control) and the binding signal [9] was 1.06 fold enrichment (6-mer frequency, TF over GST control). The binding signal [10] was 1 fold enrichment (6-mer frequency, TF over GST control), the binding signal [11] was 1 fold enrichment (6-mer frequency, TF over GST control) and the binding signal [12] was 1.07 fold enrichment (6-mer frequency, TF over GST control). The binding signal [13] was 1.05 fold enrichment (6-mer frequency, TF over GST control) and the binding signal [14] was 1.04 fold enrichment (6-mer frequency, TF over GST control).
